Assay outcomes as filed in PubChem BioAssay.
mHTT-CaM PPI inh: mHTT-calmodulin interaction abrogation. P42858. AlphaScreen His-mHTT/GST-CaM binding, luminescence. inhibition, % at 15 µM. 190,000 tested, 3.6% active. AID 1671202;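 note: 0% = both proteins with DMSO and 100% = one protein alone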
Pf apPOL inh: Pf-apPOL DNA polymerase inhibition; 210,000 tested, 0.25% active; inhibition, % at 10 µM; Recombinant Pf-apPOL, molecular beacon fluorescence, 1.5 h
* marks the source's active call; other numbers are inactive results; i = inactive; · = no result given. Sampled rows, rich in hits. Any-hit rate of the full collection: about 3.5%. Cut-off read from the data, not from the text of the source: active = inhibition above about 50%; inactive = the rest.

SMILES | mHTT-CaM PPI inh | Pf apPOL inh
CCCN(CCC)S(=O)(=O)c1ccc(C(=O)Nc2nc(-c3ccccn3)cs2)cc1 | 88* | -7
Cc1ccc(S(=O)(=O)N(C)c2c(C)ccc(S(=O)(=O)n3nc(C)cc3C)c2C)cc1 | -10 | -1
CCOc1ccc(C2Oc3c(cc(Br)cc3OC)C=C2[N+](=O)[O-])cc1OCC (stereo not given) | 62* | -3
O=C1OC(c2ccccc2)=N/C1=C/c1ccc(-c2ccc(Cl)c(C(=O)O)c2)o1 | 20 | -2
CCc1ccc(C2=CC(c3ccccc3Cl)n3nnnc3N2)cc1 (stereo not given) | -8 | -7
CCOc1cc(/C=C2\SC(=N)NC2=O)ccc1OCc1ccccc1 | 20 | -5
Cc1ccccc1Nc1nc(-c2c(C)nc3sccn23)cs1 | 56* | -4
COc1cc(C=C2SC(=S)N(CCCCC(C(=O)O)N3C(=O)C(=Cc4ccc(O)c(OC)c4)SC3=S)C2=O)ccc1O (stereo not given) | 49 | 62*
COc1ccc(OC)c(NC(=O)c2c(NCc3cccs3)sc3c2CCC(C)C3)c1 (stereo not given) | 66* | -17
CCCC(=O)N1CCC(c2nc(C(=O)N3CCCCC3)c(C)o2)CC1 | 11 | -7
Cc1ccc(C(=O)N2CCC(n3c(-c4ccco4)nc4cccnc43)C2)cc1C (stereo not given) | 72* | -4
Cc1cc(NC(=O)c2cccc([N+](=O)[O-])c2)no1 | -6 | -3
COc1ccc(Br)cc1C(=O)Nc1ccc(C)c(C)c1 | -2 | 2
Cc1ccc(F)cc1S(=O)(=O)N1CCCC(C)(C(=O)NCc2ccc(F)cc2)C1 (stereo not given) | 8 | -6
Cc1cccnc1Nc1nc(-c2ccc(O)cc2O)cs1 | 100* | -14
Cc1ccccc1CN1C(=O)/C(=C/C(=O)NCCc2ccccc2)Sc2ccccc21 | 51* | -16
COc1ncc(-c2ccc(N3C(c4ccsc4)=Cc4ccc(F)cc4C3CC(=O)c3ccco3)cc2)cn1 (stereo not given) | 15 | -6
CS(=O)(=O)N(CC(=O)Nc1ccc(F)c(Cl)c1)c1ccccc1F | 2 | -6
COc1ccc(-c2cc(C(F)(F)F)n3nc(C(=O)O)c(Br)c3n2)cc1 | 65* | -1
COc1ccc(CNc2ccc3cn[nH]c3c2)cc1Br | 71* | -5
Cc1ccc(Cc2nnc(-c3cc(N)ccc3F)o2)cc1 | 13 | -5
CSc1nc2ccc(NC(=O)CSc3ccccn3)cc2s1 | 1 | -4
COCCCN1COc2ccc3c(=O)c(Oc4ccc(C(=O)OC)cc4)c(C)oc3c2C1 | 3 | -19
COc1cccc(N2CCN3c4ccccc4CC(C(=O)NC(C)C)C3C2)c1 (stereo not given) | 32 | -2
CCC(=O)Nc1ccc2c(c1)C(N(C)C(C)C)=Nc1ccccc1O2 | 5 | -1
SMILES | mHTT-CaM PPI inh | Pf apPOL inh
O=C(NCc1cccnc1-c1ccccc1)c1cc(F)cc(F)c1 | 4 | -9
Oc1ccc(Br)cc1/C=N/n1cnnc1 | i | ·
Cc1ccc2nc(C(=O)NCCN3CCCCC3)cn2c1 | -4 | -2
Clc1ccc(C2Oc3ccccc3C3=C2C(c2cccs2)n2ncnc2N3)cc1 (stereo not given) | 56* | -8
CCc1cc2c(=O)c(-c3nc4ccccc4n3C)c(C(F)(F)F)oc2cc1O | 97* | -1
COc1ccc(NC(=O)c2c(-c3c(Cl)cccc3Cl)noc2C)c([N+](=O)[O-])c1 | 53* | 11
COCCC1CCN(C(=O)C(C)c2ccccc2)CC1 (stereo not given) | 1 | 1
Cc1cc(C)cc(C(=O)N2CCC(COc3ccc(C(=O)NC4CC4)cc3)CC2)c1 | 12 | -5
COc1ccc(N2C[C@H](Cc3ccccc3)[C@@H](CC(=O)Nc3ccccc3)C2=O)cc1 | 74* | 0
COc1cc2c(cc1OC)C(C1=NC(C)(C)Cc3ccccc31)=NC(C)(C)C2 | 13 | -2
CCc1cccc(NC(=O)N2CCCC2c2nc(-c3ccc(F)cc3F)no2)c1 (stereo not given) | -4 | 2
CC(=Cc1cccs1)[N+](=O)[O-] | · | 3
N#Cc1ccc(C(=O)N2CCC3(CC2)Nc2cccnc2NC3=NC2CCCC2)cc1 | 16 | -3
Cc1ccc(C2CC(c3ccc(Cl)cc3)n3nnnc3N2)cc1 (stereo not given) | 54* | 4
Cn1c2c(c(=O)n(C)c1=O)C(c1ccc([N+](=O)[O-])cc1)C1=C(N2)c2ccccc2C1=O (stereo not given) | -4 | -4
Cc1ccccc1C(=O)N1C(C(=O)NCC2CCCO2)COC12CCC(C)CC2 (stereo not given) | 1 | -4
COc1ccccc1NC(=O)C1=C(C)NC(=O)NC1c1ccsc1 (stereo not given) | 2 | -2
COc1cccc(CNC(=O)c2cc3c(n2C)CCN(Cc2cccc(OC)c2)C3)c1 | 59* | -4
CCOC(=O)COc1ccc2c(c1)OC(=CC=Cc1ccccc1)C2=O | 11 | -2
CCCC(=O)N1CCc2cn(CC(C)C)c3cccc(c23)C1 | 53* | -4
O=C1NC(=Nc2ccccc2Cl)S/C1=C/c1cc2c(cc1Br)OCO2 | 55* | 0
Cc1ccc(C2CC(c3ccccc3)n3ncnc3N2)cc1 (stereo not given) | -6 | -2
CCCCNC(=O)C1CC(c2ccc(OC)cc2)=NO1 (stereo not given) | -10 | -2
COc1ccc(C2=NN(C(=O)CN3CCN(C)CC3)C(c3cccc(F)c3)C2)cc1 (stereo not given) | 54* | -1
Cc1cccc(NC(c2cccc(Cl)c2)c2ccc3cccnc3c2O)n1 (stereo not given) | 98* | -2
SMILES | mHTT-CaM PPI inh | Pf apPOL inh
CC1=N/C(=C\c2ccc([N+](=O)[O-])cc2)C(=O)N1c1ccc(Cl)cc1C | 15 | -3
CC1(C)CC(=O)C2=C(C1)NC1=C(C(=O)c3ccccc31)C2c1ccc(O)cc1 (stereo not given) | 50 | -4
CCOC1=NN(c2ccc([N+](=O)[O-])cc2)C(=O)/C1=C/c1ccccc1Cl | 79* | -6
CCc1ccccc1-n1cnc2cc(C(=O)NC3CCCC3)ccc21 | 4 | 24
COc1ccc(CN2C(=O)CC(C(=O)O)SC2=Nc2ccc(Cl)cc2)cc1 (stereo not given) | 4 | 52*
Cc1cccc(C)c1-n1nnnc1C1(Nc2cccc(O)c2)CCCCC1 | 16 | -2
N#CC1=C(N)C(C#N)(C#N)C(c2ccco2)C2CCCC=C12 (stereo not given) | 12 | -3
O=C(Nc1nc(-c2ccc(Cl)cc2)cs1)c1cccc([N+](=O)[O-])c1 | 6 | -2
COc1ccccc1C=C1SC(=S)N(C(CCC(=O)O)C(=O)O)C1=O (stereo not given) | 5 | -20
COc1ccccc1C(=O)Oc1cc(C)[nH]c(=O)c1[N+](=O)[O-] | 8 | -6
O=C(NCc1ccccc1F)c1cc2n(n1)CCCN(Cc1ccc(Cl)cc1)C2=O | 6 | 0
CC(=O)N1CC(C(=O)NCCc2ccccn2)CCC1c1ccc(F)c(C)c1 (stereo not given) | 6 | -5
O=C1OC(c2ccc(F)cc2)=N/C1=C/c1cccc(Cl)c1Cl | 13 | -3
Cc1ccc(C)c(NC(N)=Nc2nc(C)cc(C)n2)c1 | -6 | 2
Cc1c(C)n(CC(O)CNC2CCCCC2)c2ccccc12 (stereo not given) | 3 | 0
CCCC(C)NC(=O)c1ccc(Cl)cc1[N+](=O)[O-] (stereo not given) | -2 | 1
